Compound activity as filed in PubChem.
Hits are enriched below; roughly 4.1% of the tested compounds scored in any of these assays.
DAX1 inh-1: inhibitors of human orphan nuclear receptor DAX1 (NR0B1); P51843; HEK293 Gal4-DAX1 luciferase reporter, luminescence; inhibition, % at 6.75 µM; 0.99% of 340,000 active; AID 504766;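 active means inhibition above the mean over all tested compounds plus 3 SD, cut at about 4.2% in these data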;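 further: inhibition shows as a rise in luminescence from relieved DAX1 repression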
Target sequence (P51843 207-470 limits assumed): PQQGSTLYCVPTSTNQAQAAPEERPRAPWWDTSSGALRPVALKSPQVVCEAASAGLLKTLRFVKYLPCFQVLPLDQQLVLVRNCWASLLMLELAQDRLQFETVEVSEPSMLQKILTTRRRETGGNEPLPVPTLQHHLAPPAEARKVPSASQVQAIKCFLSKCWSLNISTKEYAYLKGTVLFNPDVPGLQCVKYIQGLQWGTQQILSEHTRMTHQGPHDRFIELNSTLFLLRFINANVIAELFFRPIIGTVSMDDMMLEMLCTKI
ssDAF-12 act: activators of S. stercoralis DAF-12 nuclear receptor | HEK293 ssDAF-12/GRIP1 lit1-tk-luc reporter, luminescence; % of 3 µM dafachronic acid response | activation, % at 6.8 µM | 1% of 370,000 active | AID 652126;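 active means activation above the mean over all tested compounds plus 3 SD, cut at about 0.9% in these data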
hcDAF-12 act: activates DAF-12 receptor from parasite H. contortus | HEK293 hcDAF-12 lit1-tk-luc reporter, luminescence; 0% DMSO, 100% Δ7-dafachronic acid | activation, % at 6.8 µM | 1.4% of 370,000 active;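 active means activation above the mean of all tested compounds plus 3 SD, cut at about 5.5% in these data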
DAX1 inh-2: DAX1 (NR0B1) inhibition, primary screen; 1.1% of 370,000 active; inhibition, % at 6.8 µM; HEK293T StAR-luciferase reporter, SF-1/DAX-1 repression relief;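 active means inhibition above the mean over all tested compounds plus 3 SD, cut at about 3.6% in these data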;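 further: higher inhibition means more luminescence from relief of DAX-1 repression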
hgDAF12 agonist: agonists of H. glycines DAF-12 nuclear receptor. 1.8% of 370,000 active. activation, % at 6.8 µM. HEK293 GAL4-hgDAF12 UAS-luciferase reporter, agonist luminescence; normalized to butyrate control;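 active means activation above a cutoff set at the mean of all screened compounds plus 3 SD, cut at about 10% in these data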
Numbers stand for hits; n = inactive; x = not tested or not shown.

SMILES	DAX1 inh-1	ssDAF-12 act	hcDAF-12 act	DAX1 inh-2	hgDAF12 agonist
CC(=O)Nc1cccc2c1C(=O)N(c1ccc(C)cc1)C2=O	n	n	6.0	n	n
Cc1cc(C(=O)Nc2cccc(C(=O)O)c2)oc1C	n	n	n	n	10
CCOc1ccc(/C=N/Nc2cc(N3CCOCC3)ncn2)c(O)c1	n	n	n	n	n
Cc1cc(C(=O)Nc2ccc3c(c2)OCCO3)co1	n	n	6.1	4.1	n
CC(=O)c1ccc(OCCCC(=O)Nc2ccc3c(c2)OCCO3)cc1	n	n	n	n	n
Clc1cccc(/C(Cc2nc3ccccc3[nH]2)=N\Nc2ccccc2)c1	n	1.0	n	n	n
O=S1(=O)c2ccc(N3CCC[C@H]3CO)cc2OCCCN1C1CC1	x	n	n	n	n
O=C(NC1CCCCC1)c1ccc(-c2cn[nH]c2)c2ccoc12	x	n	n	n	12.7
C[C@@H]1ON(C)[C@H]2C[C@H]3c4[nH]c5c(-c6ccc7c(c6)OCO7)cccc5c4CCN3C[C@@H]12	x	n	n	n	n
O=C(CSc1ccc(F)cc1)Nc1ccccc1Br	n	n	n	n	n
CCC(NC(=O)c1ccc2c(c1)c(C)c(C)n2Cc1ccc(Cl)cc1)c1ccccc1 (centres undefined)	x	n	n	n	n
O=C(Nc1ccc2c(c1)CCC2)c1c(F)cccc1Cl	n	n	n	n	n
O=C(NC(Cc1c[nH]c2ccccc12)C(=O)O)c1ccccc1 (centres undefined)	n	1.2	n	n	n
COc1cccc(CNC(=O)[C@H]2CCCN2C(=O)[C@H]2CCCN2C(=O)N2CCCCC2)c1	x	n	n	n	n
COC(=O)/C=C/c1sc2nc(C)cc(C)c2c1N=CN(C)C	x	n	5.6	n	n
CC1CCCCC1=NNC(=O)c1ccccc1 (centres undefined)	5.9	n	n	4.1	n
CSc1nnc(SCC(=O)NC(=O)c2ccccc2)s1	n	n	n	4.1	n
Cc1csc(NC(=O)c2cc(-c3ccco3)nc3ccccc23)n1	n	8.8	n	n	n
O=C(c1cnn(-c2ccccc2)c1)c1cc(F)ccc1O	n	n	n	n	n
Nc1nc2c(ccc3ccccc32)s1	4.9	n	n	n	n
CC(/C=C\C=C\c1ccccc1)=N\NC(=O)c1cncc(Br)c1	n	n	n	n	n
O=C(O)Cc1nn(Cc2ccc(Cl)cc2)c(=O)c2ccccc12	9.0	n	n	n	n
C/C(=N/NC(=O)c1ccc(C)s1)c1cccc(NC(=O)c2ccoc2C)c1	n	n	n	n	n
COc1cccc(C(=O)N[C@H](C(=O)N2CCC[C@H]2C(=O)NCc2ccccc2)C2CCCCC2)c1	x	n	n	n	n
CCOc1ccc(-c2ccc(SCc3ccccn3)nn2)cc1	n	n	n	n	n
SMILES	DAX1 inh-1	ssDAF-12 act	hcDAF-12 act	DAX1 inh-2	hgDAF12 agonist
COP(=O)(O)[C@@H](CC(C)C)NC(=O)OCc1ccccc1	x	n	n	n	n
c1ccc(-c2nnc3n2N=C(c2ccc4ccccc4c2)CS3)nc1	x	n	n	n	n
COc1cc2c(c(OC)c1)C(=O)O[C@H](C)C[C@@H]1O[C@H]1CCCCC(=O)C2	x	n	n	n	n
O=C(NCc1ccccc1)c1ccc2c(=O)n3c(nc2c1)CCCCC3	n	n	n	n	n
O=C(Nc1ccc(Br)cc1Br)Nc1cccc2[nH]c([C@@H]3O[C@H](CO)[C@@H](O)[C@H](O)[C@H]3O)nc12	x	0.9	n	n	n
Cc1cc(=O)[nH]c(SCC(=O)NCCC2=CCCCC2)n1	4.9	n	n	n	n
Cc1ccc(OCC(=O)Nc2ccccc2[N+](=O)[O-])c(Br)c1	n	1.0	n	n	n
Cc1cc(C(=O)O/N=C(\N)c2ccncc2)ccc1[N+](=O)[O-]	4.4	n	n	n	n
O=C(COC(=O)c1ccccc1F)NC1CCCC1	n	n	n	n	n
CC(C)(O)C#Cc1ccc(C(=O)NCCC(=O)O)s1	n	n	n	n	n
CCNC(=O)CCc1nc(-c2ccc(C(C)C)cc2)no1	x	n	n	x	n
Cc1nc2ccc(S(=O)(=O)NCC(=O)N3CCc4ccccc43)cc2s1	n	0.9	n	n	n
O=C(CSc1nc2ccccc2c(=O)[nH]1)NC1CCCCC1	x	n	n	x	n
Cc1cccc(N2C(=O)c3cccc(Oc4ccc(Cl)cc4)c3C2=O)c1	5.2	n	n	n	n
O=C(Nc1ccc2c(c1)CCC2)C1COc2ccccc2O1 (centres undefined)	n	n	n	n	12
Cc1ccc(-c2cc3nc(-c4ccccc4)cc(N)n3n2)cc1	n	n	n	n	n
COc1ccc(-c2cc(-c3ccc(OC)cc3)nc(-c3ccc4c(c3)NC(=O)CO4)c2)cc1	n	n	n	n	n
Cc1ccc(S(=O)(=O)NCC(=O)Nc2cccc([N+](=O)[O-])c2)cc1	n	1.7	n	n	n
O=C(N/N=C/c1ccc([N+](=O)[O-])o1)c1ccc2c(c1)OCO2	n	n	n	n	n
O=C(Nc1ccc(F)cc1)OCCN1C(=O)CCC12CCC(c1ccccc1)CC2 (centres undefined)	x	n	n	n	n
COC(=O)N/N=C\C=C\c1ccc2c(c1)OCO2	n	n	n	n	n
Nc1ccc(Oc2ccc3nc(-c4ccccc4)c(-c4ccccc4)nc3c2)cc1	n	n	n	n	n
Cc1cc(C(=O)Nc2sc3c(c2C#N)CCCC3)no1	n	n	n	n	12
CCc1nc(N[C@@H](Cc2c[nH]c3ccccc23)C(=O)O)c2oc3ccccc3c2n1	n	n	n	n	n
O=Cc1ccc(OCc2ccccn2)cc1	n	n	n	n	11.1
SMILES	DAX1 inh-1	ssDAF-12 act	hcDAF-12 act	DAX1 inh-2	hgDAF12 agonist
COCCSc1nnc(-c2cccnc2)n1Cc1ccccc1	x	n	n	n	n
Cc1ccc(-c2ccc3nnc(SCC(N)=O)n3n2)cc1	7.0	n	n	n	n
COC(=O)[C@@H]1N=C(c2ccc(OC)cc2)O[C@]12C(=O)N(Cc1cn(-c3ccccc3)nn1)c1cccc(Cl)c12	x	n	n	n	n
COc1ccc(C(=O)O/N=C(\N)c2ccccn2)c(OC)c1	n	n	n	n	n
CCOC(=O)CCc1c(C)nc(SCc2ccc(C(=O)O)cc2)c(C#N)c1C	6.0	n	n	n	n
Clc1ccc(CONc2ncnc3nonc23)c(Cl)c1	n	n	n	n	11
CN(C)S(=O)(=O)c1ccc(C(=O)Nc2nc3ccccc3[nH]2)cc1	6.7	n	n	n	n
Cc1nnc2nc(N)[nH]n2c1=O	x	n	n	n	n
Clc1cccc(N/N=C/c2ccc(N3CCOCC3)cc2)c1	n	n	n	n	n
